Source: PubChem BioAssay AID588783 (NMMLSC, 2011)
Results with a measured potency or affinity are listed apart.

The compounds below were run on beta-arrestin 1 peptide binding to AP-2 beta2-adaptin appendage (human) (assay: inhibitors of arrestin peptide binding to AP2, dose response, biochemical, cherry pick 1, beta2-adaptin appendage, flow cytometry (AID 588783)). Conditions: Bead flow cytometry, FITC-arrestin peptide binding GST-AP2; at 9.12 µM; hits give high values;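 active = inhibition of specific binding of 40% or more; inactive = inhibition of specific binding below 40%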.

Inhibition of specific binding, inactive:
Cc1nn(-c2ccccn2)c2c1C(c1ccsc1)C1=C(CCCC1=O)N2 (stereo unspecified) 12%
Nc1c(C(=O)NC2CC2)sc2nc3c(c(-c4ccco4)c12)CC/C3=C/c1ccco1 22%
O=C(NCC1COc2ccccc2O1)c1ccc(NC(=O)C(c2ccccc2)c2ccccc2)cc1 (stereo unspecified) 7%
COC(=O)c1ccccc1N/C=C1\CCc2c(c(C)nn2-c2ccccn2)C1=O 7%
CN1c2ccccc2N(C)C1(C)c1ccccc1 3%
COc1cc(C2Nc3cccc4cccc(c34)N2)cc(OC)c1O 12%
